Source: PubChem
Only some compounds are listed: those with a hit (about 12% of all), similar ones and a draw of the others.
Sm TGR block – blocks Schistosoma mansoni thioredoxin glutathione reductase; Q962Y6; purified TGR, DTNB reduction, TNB absorbance 405 nm; Potency, µM (highest dose often 114 µM), hits mostly inhibitors; 3% of 360,000 active; AID 485364; active means well fitted inhibition curve with a large enough effect; inconclusive means small, poorly fitted or top-dose-only effect; inactive means no such curve, though single readings can be large or run the other way; further: nearly all actives have a fitted effect of over 60% in size
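Kinetic colorimetric format: TGR-catalysed, NADPH-driven DTNB reduction monitored via TNB absorbance. Enzyme dispensed at 20 nM; compound exposure 15 min at room temperature before reaction start.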
Shiga toxin inh – inhibitors of Shiga toxin in Vero cells. Vero cells, Shiga toxin protein synthesis inhibition reporter. inhibition, % at 38.7 µM. 9.2% of 290,000 active; in the data active means inhibition mostly above about 28%, no sharp cut-off; inactive means mostly below about 43%
FMDV antiviral – blocks foot and mouth disease virus; FMDV antiviral cell-based qHTS; AID 1159524; 1.2% of 410,000 active; Potency, µM (titrated, usually from 57.9 µM), hits mostly inhibitors; calls by dose curve; tested in HEK293T cells; further: read-out not given here; nearly all actives have a fitted effect of over 45% in size
CHX counter – affects cycloheximide protein synthesis inhibition readout, counter-screen. cell reporter, cycloheximide protein synthesis inhibition counterscreen. max response, %. 12% of 300,000 active. AID 2314; in the data active means max response mostly above about 13%, no sharp cut-off; inactive means mostly below about 14%; further: read at 38.3 µM for the half of the compounds with a filed dose
Each line names hits and unclear results; the compound was inactive in the other large screens.

CN(C(=S)NC(=O)c1ccc(Cl)cc1)C1CCCCC1	Sm TGR block 79.4µM, Shiga toxin inh 71.6, CHX counter 49.5
CCOC(=O)c1c(-c2ccc(OC)cc2)csc1NC(=O)CCN1CCOCC1	none
COc1ccc(-c2cc(C)no2)cc1S(=O)(=O)NC(C)C	none (no result: Shiga toxin inh, CHX counter)
O=C(CSc1ccc(-c2cccs2)nn1)N1CCCCC1	Shiga toxin inh 52.0, CHX counter 46.3
Cc1cc2oc(=O)c(CC(=O)NCCc3ccccc3F)c(C)c2c2occ(C(C)(C)C)c12	none (no result: Shiga toxin inh, CHX counter)
CC(=O)c1cccc(CN2CCN(Cc3ccc(C)cc3)C(CCO)C2)c1 (centres undefined)	none
CCOC(=O)c1cc(NC(=O)c2ccc(C)cc2)c(=O)n2c1oc1ccc(Cl)cc12	none (no result: Shiga toxin inh, CHX counter)
Cc1ccc(OC(=O)COc2ccccc2C)cc1	none
CCN(CC)c1ccc(C(=O)OCC(=O)Nc2cc3oc4ccccc4c3cc2OC)cc1	none
Cc1cccc(-c2nn(C(=S)Nc3ccccc3)cc2-c2ccnc3ccccc23)n1	none (no result: Sm TGR block, FMDV antiviral)
O=C(CC(Nc1ccc(Cl)cc1Cl)C(=O)O)c1ccccc1 (centres undefined)	Sm TGR block 3.2µM, Shiga toxin inh 155, FMDV antiviral inconclusive, CHX counter 65
Cc1cc(C)c2c(N)c(C(=O)N/N=C/c3ccccc3)sc2n1	Shiga toxin inh 121, CHX counter 59
Cc1oc(C(C)(C)C)cc1C(=O)Nc1cccc(/C=C/C(=O)O)c1	none
Cc1ccc(-c2nnc(Nc3cccc(O)c3)c3ccccc23)cc1S(=O)(=O)N1CCCCC1	none (no result: Shiga toxin inh, CHX counter)
CC1CCCCN1Cc1c(O)ccc2c(=O)c(-c3nc4ccccc4s3)c(N)oc12 (centres undefined)	Shiga toxin inh 63, FMDV antiviral inconclusive, CHX counter 40
Cc1cccc(NC(=O)c2cnccn2)c1	Sm TGR block inconclusive, CHX counter 16.9 (no result: Shiga toxin inh)
O=C(N/N=C/c1ccc[nH]1)c1cccc([N+](=O)[O-])c1	none
COc1ccc2c(c1)-c1nc(-n3ncc(C(=O)N(C)C(C)c4ccon4)c3C3CC3)ncc1CC2 (centres undefined)	none (no result: Sm TGR block, Shiga toxin inh, CHX counter)
O=C(c1ccc(S(=O)(=O)N2CCOCC2)cc1)N1CCCc2ccccc21	CHX counter 22
COC(=O)c1ccc(CSc2nnc(NC(=O)C3CCCO3)s2)cc1 (centres undefined)	none
Cc1cc(-c2nnco2)c(C)n1-c1ccccc1	CHX counter 37
CC1CCN(CC(C)OC(=O)c2ccc3c(c2)OCCO3)CC1 (centres undefined)	CHX counter 23
CC(=O)N1CCc2cc(Br)cc(S(=O)(=O)N3CCC(C(=O)Nc4cccc(C)c4C)CC3)c21	none (no result: Shiga toxin inh, CHX counter)
CC(/C=C/c1ccccc1)=N/NC(=O)c1cnccn1	Sm TGR block inconclusive, Shiga toxin inh 32, CHX counter 27
CN1CCN(C=Nc2nc3ccccc3nc2N2CCCC2)CC1	Sm TGR block 32µM
Cc1ccccc1-n1ncc(C(C)NC(=O)c2ccccc2)c1C (centres undefined)	CHX counter 35.5 (no result: Sm TGR block)
CCC(=O)Nc1cc(C(=O)OCC(=O)c2ccccc2Cl)ccc1C	Shiga toxin inh 105.6, CHX counter 44.8
CCCCCCSC1=C(C#N)C(c2ccc(C)o2)CC(=O)N1 (centres undefined)	Sm TGR block 44.7µM (no result: FMDV antiviral)
Cc1c(C(=O)N(C)C)sc2c1c(=O)n(-c1ccc(F)cc1)c(=O)n2Cc1ccccc1C#N	none (no result: Shiga toxin inh, CHX counter)
COC(=O)c1ccccc1NC(=S)NC(=O)c1ccccc1C	Sm TGR block inconclusive
CCc1ccc(NC(=O)c2cc3c([nH]c2=O)CC(C)(C)CC3=O)cc1	none (no result: Shiga toxin inh, CHX counter)
CCc1ccc(C(=O)COC(=O)C(Cc2c[nH]c3ccccc23)NC(=O)c2ccc(CC)cc2)cc1 (centres undefined)	none (no result: Shiga toxin inh, CHX counter)
COc1ccc(C(=O)O/N=C(\N)c2ccc(Cl)cc2)cc1	Shiga toxin inh 88, CHX counter 37
Cc1ccc(NC(=O)CC2CCCC2)c(Br)c1	Shiga toxin inh 93, CHX counter 42
O=c1oc2ccccc2cc1-c1cn2cc(Cc3ccccc3F)sc2n1	none (no result: Shiga toxin inh, CHX counter)
Cc1ccccc1OCCCn1c(=O)sc2ccccc21	Shiga toxin inh 105.5, CHX counter 65.9
CCOC(=O)c1c(NC(=O)CN2CCCc3ccccc32)sc(C)c1C	CHX counter 34
Cc1cc(C)n(C(=O)c2cc(F)c(F)cc2C)n1	Shiga toxin inh 70, CHX counter 25
Cc1ccsc1/C=N/N1CCN(Cc2ccccc2)CC1	Shiga toxin inh 38, CHX counter 24
Cc1ccn2cc(CSc3ccccc3)nc2c1	Shiga toxin inh 111, CHX counter 47
CC(C(=O)Nc1ccccc1C(F)(F)F)n1nc(-c2ccccc2)c2c(c1=O)CCCC2 (centres undefined)	none (no result: Shiga toxin inh, CHX counter)
Cc1ccc2c(c1)c1nc3ccccc3nc1n2C	CHX counter 19
COc1cc(/C=C(/C#N)c2nc(-c3cc4ccccc4oc3=O)cs2)ccc1O	none (no result: Shiga toxin inh, CHX counter)
